The nature of experiment [1]: ATG_CRE_CIS: Attagene CIS-FACTORIAL HepG2 Assay for human cAMP Responsive Element (CRE) binding protein 3 (AID 2282926). The following applies: HepG2 CRE cis-reporter, Attagene multiplexed mRNA; actives raise or lower the signal. A digest of the protocol:
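Capillary electrophoresis of 6-FAM-labelled, HpaI-digested PCR products quantified reporter transcripts. These came from HepG2 transiently transfected with cis-element reporters and exposed to test chemicals for 24 hours, with DMSO defining baseline activity.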

For experiment [2], the target named is CCAAT/enhancer-binding protein beta (Homo sapiens) (UniProt P17676). Briefly: ATG_C_EBP_CIS: Attagene CIS-FACTORIAL HepG2 Assay for human CCAAT/Enhancer Binding Protein (C/EBP) beta (AID 2282927). The conditions noted are these: HepG2 Attagene cis-factorial transcription factor reporter; actives raise or lower the signal. A digest of the protocol:
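Following a 24 h incubation with test chemical, transfected HepG2 cells yielded RNA whose reporter transcripts were quantified by RT-PCR and fluorescent capillary electrophoresis, with DMSO serving as baseline for bidirectional fitting.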

Experiment [3] is described as follows: ATG_CMV_CIS: Attagene CIS-FACTORIAL HepG2 Assay for human CMV (Internal Marker) (AID 2282928).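 Note: endpoint acts as a background internal control marker rather than a target.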 The following applies: HepG2 CMV promoter reporter, transcription factor profiling; actives raise or lower the signal. A digest of the protocol:
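Fluorescence intensity of RT-PCR-derived reporter fragments, resolved by capillary electrophoresis, gives the signal. HepG2 liver cells bearing transfected cis-element reporters were treated 24 h; activity in either direction was fit relative to DMSO-treated controls.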

Experiment [4] in a line: ATG_DR4_LXR_CIS: Attagene CIS-FACTORIAL HepG2 Assay for human Liver X Receptor (LXR), DR4 submotif (AID 2282929). The following applies: HepG2 Attagene DR4 cis-reporter, mRNA transcription; actives raise or lower the signal. Put shortly: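 Cells were transfected with multiple reporter transcription units, exposed to chemicals for 24 hours, then lysed for RNA. Reporter mRNA induction was measured by RT-PCR with capillary electrophoresis detection and fitted in both directions relative to DMSO.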

The nature of experiment [5]: ATG_AP_1_CIS: Attagene CIS-FACTORIAL HepG2 Assay for human Activator Protein 1 (AP-1) (AID 2282931). The following applies: HepG2 Attagene cis-factorial AP-1 reporter mRNA; actives raise or lower the signal. Put shortly:
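Endogenous transcription-factor activity in human HepG2 liver cells is read through a cis-promoter reporter transcript, sampled 24 h after dosing. Detection uses RT-PCR with capillary electrophoresis; values come from bidirectional fitting relative to DMSO.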

The nature of experiment [6]: ATG_AP_2_CIS: Attagene CIS-FACTORIAL HepG2 Assay for human Activator Protein 2 (AP-2) (AID 2282932). The following applies: HepG2 AP-2 cis-reporter, Attagene transcription factor profiling; actives raise or lower the signal. A digest of the protocol: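 Cells (HepG2) transfected with promoter-driven reporter constructs, treated 24 h. Total RNA reverse-transcribed, reporter cDNA PCR-amplified, FAM-labelled by primer extension, digested, resolved by capillary electrophoresis. Activity fitted both directions versus DMSO.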

Experiment [7] is described as follows: ATG_BRE_CIS: Attagene CIS-FACTORIAL HepG2 Assay for human Bone Morphogenetic Protein (BMP) Response Element (BRE) (AID 2282933). The conditions noted are these: HepG2 BMP response element reporter, Attagene transcription factor profiling; actives raise or lower the signal. A digest of the protocol: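 HepG2 cells transiently transfected with CIS reporter units (endogenous TF activity, BMP response element), dosed 24 h. Reporter mRNA quantified by RT-PCR, fluorescent labelling and capillary electrophoresis; bidirectional fit vs DMSO baseline.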

For experiment [8], the target named is Transcription factor E2F1 (Homo sapiens) (UniProt Q01094). Briefly: ATG_E2F_CIS: Attagene CIS-FACTORIAL HepG2 Assay for human E2F Transcription Factor 1 (AID 2282935). The following applies: HepG2 Attagene cis-reporter, E2F reporter RNA transcripts; actives raise or lower the signal. A digest of the protocol: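 First, HepG2 cells were transfected with reporter transcription units. Next, they were dosed for 24 h. Then RNA was isolated, converted to cDNA, PCR-amplified, FAM-labeled, HpaI-digested and analyzed by capillary electrophoresis.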

Experiment [9] in a line: ATG_E_Box_CIS: Attagene CIS-FACTORIAL HepG2 Assay for human Enhancer Box (E-box) (AID 2282936). The following applies: HepG2 E-box cis-reporter transcription, actives raise or lower the signal. Put shortly:
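Endogenous transcription factor activity was sensed in human HepG2 liver cells through transfected cis-promoter reporter units. After 24 h of dosing, total RNA was reverse-transcribed and reporter cDNA resolved by capillary electrophoresis.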

A short description of experiment [10]: ATG_M_61_CIS: Attagene CIS-FACTORIAL HepG2 Assay for M61 Transcription Factor (Internal Marker) (AID 2282937). The conditions noted are these: HepG2 Attagene CIS-FACTORIAL M61 internal marker reporter; actives raise or lower the signal. Put shortly: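 Cells were transfected with reporter units under cis-regulatory promoters, treated with chemicals for 24 h, then lysed for RNA. Reporter transcripts were quantified by RT-PCR and capillary electrophoresis, and activity was fitted bidirectionally against DMSO.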

Experiment [11] can be described thus: ATG_EGR_CIS: Attagene CIS-FACTORIAL HepG2 Assay for human Early Growth Response 1 (EGR1) (AID 2282938). The following applies: HepG2 Attagene CIS-FACTORIAL EGR reporter mRNA; actives raise or lower the signal. Put shortly:
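Endogenous TF activity in HepG2 liver cells was gauged through cis-promoter reporter constructs transiently transfected. After 24 h dosing, reporter mRNA was quantified by RT-PCR and capillary electrophoresis, and curves fitted in both directions versus DMSO.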

The nature of experiment [12]: ATG_Ets_CIS: Attagene CIS-FACTORIAL HepG2 Assay for human Erythroblast Transformation Specific (ETS) (AID 2282941). The following applies: HepG2 ETS cis-reporter transcription, actives raise or lower the signal. Put shortly:
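Multiplexed reporter transcript profiling: HepG2, 24 h treatment, total RNA to cDNA, PCR, 6-FAM labelling, HpaI cut, capillary electrophoresis. Gain- or loss-of-signal fitted against DMSO.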

The nature of experiment [13]: ATG_FoxO_CIS: Attagene CIS-FACTORIAL HepG2 Assay for human Forkhead box O (FoxO) (AID 2282943). The following applies: HepG2 Attagene cis-reporter, FoxO element, mRNA; actives raise or lower the signal. A digest of the protocol: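 Values reflect reporter mRNA induction or loss in HepG2 cells 24 h post-dosing, fitted bidirectionally with DMSO as negative control and baseline. Detection used RT-PCR and fluorescence capillary electrophoresis.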

A short description of experiment [14]: ATG_GATA_CIS: Attagene CIS-FACTORIAL HepG2 Assay for human GATA Binding Protein (AID 2282944). The following applies: HepG2 GATA cis-element reporter, Attagene multiplex mRNA; actives raise or lower the signal. Put shortly:
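HepG2 cells transiently transfected with multiplexed cis-element reporter units measure endogenous GATA activity; after 24 h compound exposure, reporter mRNA quantified by RT-PCR and capillary electrophoresis. Changes fitted in both directions vs DMSO.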

The nature of experiment [15]: ATG_GLI_CIS: Attagene CIS-FACTORIAL HepG2 Assay for human Zinc Finger Protein GLI1 (AID 2282945). The conditions noted are these: HepG2, Attagene cis-factorial reporter mRNA, GLI element; actives raise or lower the signal. A digest of the protocol:
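HepG2 cells transiently transfected with cis-promoter multiplexed reporter units report endogenous transcription factor activity. After 24 h chemical exposure, reporter mRNA was quantified by RT-PCR, 6-FAM labelling, HpaI digestion and capillary electrophoresis, with bidirectional fitting against DMSO.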

Experiment [16] can be described thus: ATG_ISRE_CIS: Attagene CIS-FACTORIAL HepG2 Assay for human Interferon Regulatory Factor 1 (IRF1) binding to an Interferon-Stimulated Response Element (ISRE) (AID 2282948). The following applies: HepG2 ISRE cis-reporter (Attagene), mRNA transcription readout; actives raise or lower the signal. Put shortly: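 Signal reflects induction or loss of ISRE-linked reporter mRNA in transiently transfected HepG2 cells after a 24 h treatment, detected by fluorescent RT-PCR fragments on capillary electrophoresis and normalised to DMSO.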

A short description of experiment [17]: ATG_M_32_CIS: Attagene CIS-FACTORIAL HepG2 Assay for M32 Transcription Factor (Internal Marker) (AID 2282949).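 Note: background control marker of the multiplexed CIS panel rather than a real target.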 The conditions noted are these: HepG2 Attagene cis-factorial M32 reporter, mRNA; actives raise or lower the signal. A digest of the protocol: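 HepG2 human liver cells transiently transfected with cis-promoter-driven multiple reporter transcription units, dosed 24 h. Reporter mRNA quantified by RT-PCR, FAM-labelled primer extension, HpaI digest and capillary electrophoresis; bidirectional fit versus DMSO baseline.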

Experiment [18] is described as follows: ATG_M_06_CIS: Attagene CIS-FACTORIAL HepG2 Assay for M06 Transcription Factor (Internal Marker) (AID 2282950). The conditions noted are these: HepG2 Attagene CIS-FACTORIAL M06 internal marker reporter; actives raise or lower the signal. A digest of the protocol:
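Internal background marker within multiplexed cis-reporter HepG2 system. Cells transiently transfected, dosed 24 h; reporter mRNA measured by RT-PCR, HpaI digestion and capillary electrophoresis. Bidirectional fit relative to DMSO.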

Experiment [19] has as its target Paired box protein Pax-6 (Homo sapiens) (UniProt P26367). Briefly: ATG_Pax6_CIS: Attagene CIS-FACTORIAL HepG2 Assay for human Paired Box 6 (PAX6) (AID 2282956). The conditions noted are these: HepG2 CIS-FACTORIAL PAX6 reporter transcription, RNA readout; actives raise or lower the signal. Put shortly: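 Values derive from bidirectional curve fitting of reporter mRNA signal relative to DMSO. HepG2 cells bearing transfected cis-regulated MRTUs were exposed for 24 h; transcripts were read by RT-PCR and capillary electrophoresis.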

Experiment [20] in a line: ATG_PXRE_CIS: Attagene CIS-FACTORIAL HepG2 Assay for human Pregnane X Receptor Element (PXRE) (AID 2282957). The conditions noted are these: HepG2 Attagene CIS-FACTORIAL PXRE reporter, mRNA; actives raise or lower the signal. A digest of the protocol:
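Fluorescent capillary electrophoresis of amplified reporter cDNA gave the signal, collected 24 h after dosing HepG2 cells that held transfected cis-element reporter constructs.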

This passage reports AC50 and outcome results from PubChem BioAssay (EPA / NIEHS).

Active and inactive are the calls of the source. Rule for the calls: active = hit-call score of the fitted dose curve at least 0.9, where 1 is the maximum; inactive = score below 0.9.

Sequence of Paired box protein Pax-6 (Homo sapiens) (P26367 whole entry, looked up): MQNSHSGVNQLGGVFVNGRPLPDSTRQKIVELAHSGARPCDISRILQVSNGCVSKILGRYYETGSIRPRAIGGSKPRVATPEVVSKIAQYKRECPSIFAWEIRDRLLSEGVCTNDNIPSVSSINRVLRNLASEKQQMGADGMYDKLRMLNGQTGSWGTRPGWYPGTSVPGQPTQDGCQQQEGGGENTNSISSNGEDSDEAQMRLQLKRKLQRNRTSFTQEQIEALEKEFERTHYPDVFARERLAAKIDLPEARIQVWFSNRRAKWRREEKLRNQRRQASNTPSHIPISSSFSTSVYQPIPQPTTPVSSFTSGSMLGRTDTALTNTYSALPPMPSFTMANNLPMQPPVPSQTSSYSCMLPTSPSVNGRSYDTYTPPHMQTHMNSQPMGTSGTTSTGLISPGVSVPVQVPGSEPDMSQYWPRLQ
Sequence of Transcription factor E2F1 (Homo sapiens) (Q01094 whole entry, looked up): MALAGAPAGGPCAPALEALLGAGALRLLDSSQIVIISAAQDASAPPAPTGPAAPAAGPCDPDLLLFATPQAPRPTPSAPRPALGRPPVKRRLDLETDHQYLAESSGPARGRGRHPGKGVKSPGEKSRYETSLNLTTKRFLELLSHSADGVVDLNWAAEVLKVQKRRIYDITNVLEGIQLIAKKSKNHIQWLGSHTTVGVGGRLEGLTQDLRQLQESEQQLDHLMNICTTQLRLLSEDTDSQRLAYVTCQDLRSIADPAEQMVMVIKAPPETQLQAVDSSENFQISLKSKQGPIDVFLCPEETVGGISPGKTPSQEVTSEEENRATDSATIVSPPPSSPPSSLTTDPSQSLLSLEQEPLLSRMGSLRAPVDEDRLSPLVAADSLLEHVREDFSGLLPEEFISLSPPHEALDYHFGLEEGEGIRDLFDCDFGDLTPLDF
Sequence of CCAAT/enhancer-binding protein beta (Homo sapiens) (P17676 whole entry, looked up): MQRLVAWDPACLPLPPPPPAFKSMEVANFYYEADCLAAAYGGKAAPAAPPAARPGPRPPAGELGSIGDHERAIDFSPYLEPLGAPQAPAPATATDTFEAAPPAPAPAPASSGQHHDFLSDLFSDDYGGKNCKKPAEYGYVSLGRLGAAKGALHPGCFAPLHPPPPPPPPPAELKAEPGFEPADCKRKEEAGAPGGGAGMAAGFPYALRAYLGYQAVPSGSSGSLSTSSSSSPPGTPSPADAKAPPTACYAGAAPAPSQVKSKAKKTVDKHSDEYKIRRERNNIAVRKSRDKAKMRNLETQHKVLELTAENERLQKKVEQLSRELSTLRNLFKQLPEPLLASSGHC

For `CCCCCCCCCCCCCCCCCC[N+](C)(C)C`, the AC50 is 44.4 µM (active) in experiment [1]; 41.1 µM (active) in [2]; 6.61 µM (active) in [4]; 38.6 µM (active) in experiment [6]; 6.9 µM (active) in experiment [9]; 16.7 µM (active) in [12]. Also, the AC50 is 42 µM (active) in experiment [13]; 38.7 µM (active) in [14]; 43.6 µM (active) in experiment [15]; 39.2 µM (active) in experiment [17]; 5.86 µM (active) in experiment [19]. The compound was called inactive in experiment [3], in experiment [5], in experiment [7], in [8], in experiment [10] and in [11]. Further, the compound was classed as inactive in [16], in experiment [18] and in [20].
As to `CC(=O)c1nccs1`, the result in experiment [1], in [2], in [3], in experiment [4], in experiment [5] and in experiment [6] was inactive. In addition, the outcome in experiment [7], in experiment [8], in experiment [9], in experiment [10], in experiment [11] and in experiment [12] was inactive. Also, the call in experiment [13], in [14], in [15], in experiment [16], in experiment [17] and in [18] was inactive. Also, the result in [19] and in experiment [20] was inactive.
Take `Cc1cc(C)c(S(=O)(=O)O)cc1N=Nc1cc(S(=O)(=O)O)c2ccccc2c1O`: the outcome in [1], in [2], in [3], in experiment [4], in [5] and in [6] was inactive. Also, the outcome in [7], in experiment [8], in [9], in experiment [10], in experiment [11] and in experiment [12] was inactive. Further, the compound was called inactive in experiment [13], in [14], in experiment [15], in [16], in experiment [17] and in experiment [18]. For the same compound, the result in experiment [19] and in [20] was inactive.
